Compounds without any hit were thinned out: in the full panel of roughly 83,000, 20% have a hit.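 Step 1: grow cells in 96-well plates. Step 2: add test compound at a single concentration. Step 3: incubate 48 h. Step 4: record percent growth.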 Unmarked numbers belong to inactive results. Active and inactive are the calls of the source. How the source made its calls: active means growth percent below 10; inactive means the rest.

The test system of one assay is SF-539 CNS. In words: NCI-60 one-dose screen, 48 h (100 = growth as untreated, 0 = no growth, -100 = all killed). The following applies: 10 µM unless noted.
As to `COc1ccc(Cn2cc3c(c2-c2ccccc2)CCc2cnoc2-3)cc1OC`, the growth was -22.1% (active).
For the compound `CC1(C)Oc2cc3oc(=O)ccc3cc2C[C@@H]1OCCOS(=O)(=O)c1ccc(C#N)cc1`, the growth is 96.6%.
Consider `c1ccc(-c2cn3ccnc3c(-c3ccc4ncn(C5CCCCC5)c4c3)n2)cc1`, for which the growth was 72.2%.
The same measure, in the same setting: as for `COC(=O)/C=C/c1cc(O)c2oc(-c3ccc(O)c(O)c3)c(C(=O)OC)c2c1`, the figure is 2.83% (active); as for `CC1=C[C@@H]2c3c(c(O)c(O)c4oc5cc(O)cc(O)c5c(=O)c34)[C@@H](c3cc(O)c(O)c4oc5cc(O)cc(O)c5c(=O)c34)[C@@H]2C(C)(C)C1`, -5.82% (active).
On the same count and under the same terms, as for `COc1ccc(C(=O)CN2C(=O)NC(c3ccccc3)(c3ccccc3)C2=O)cc1`, the figure is 92.9%; as for `NNC(=S)N1N=C(c2cc3ccccc3o2)CC1c1c[nH]c2ccccc12` (centres undefined), 57.9%.
Same read-out and setting: as for `CCOC(=O)C1=NN(c2ccccc2)C2=NC(=O)/C(=C\c3cn(-c4ccccc4)nc3-c3cc4ccccc4o3)C(=O)N12`, the figure is 114%; as for `CCCCN(CCCC)CC(O)CN(CC)CC` (centres undefined), 108%.
As for `CC(C)OC(=O)[C@H](C)N[P@@](=O)(OC[C@@]1(C)O[C@@H](n2cc(F)c(N)nc2=O)C[C@@H]1O[P@](=O)(N[C@@H](C)C(=O)OC(C)C)Oc1ccccc1)Oc1ccccc1`, the growth was 63.3%.
Turning to `COc1ccc(Cn2cc3c(c2)-c2oncc2CC3)cc1OC`, the growth is -21.5% (active).
As to `COc1ccc(Cn2cc3c(c2-c2ccc(OC)cc2)CCc2cnoc2-3)cc1`, the growth is -28% (active).
Still for that read-out and setting: then `COc1ccc2oc(=O)cc(CN3C(=O)S/C(=C\c4ccc(Cl)cc4)C3=O)c2c1`, with 99.6%; and `COc1cc(-c2nc(/C=C3/C(=O)Nc4ccccc43)c3ccccn23)cc(OC)c1OC`, with 83.6%.
As to `CCNc1nnc(COc2ccc(CNC(=O)CCCC/C=C/C(C)C)cc2OC)o1`, the growth is 104%.
As to `CC([C@H]1CC=C2C3CCC4=C[C@@H](N(C)C)CC[C@]4(C)C3CC[C@@]21C)N(C)C` (some centres undefined), the growth was 4.25% (active).
For `CCS(=O)(=O)OCCO[C@H]1Cc2cc3ccc(=O)oc3cc2OC1(C)C`, the growth was 100%.
On to `CC1(C)NCCC[C@]2(C)[C@H]3CC=C4[C@@H]5C[C@](C)(COC(=O)c6ccccc6C(=O)O)CC[C@]5(C)CC[C@@]4(C)[C@]3(C)CC[C@@H]12`, for which the growth is 66.6%.
For `O=C1c2ccccc2CCc2ccccc21`, the growth is 107%.
For the compound `O=C(/C=C/c1c[nH]c2ccccc12)c1cc2ccccc2o1`, the growth was 82.1%.
Take `N#Cc1ccc(NC2c3ccccc3CC2O)cc1` (centres undefined): the growth is 102%.
Turning to `C=CCN(C)C`, the growth was 109%.
Take `Cc1ccc(C(=O)NN)cc1`: the growth was 114%.
On to `CC[C@@H](C)/C=C(C)/C=C/C(=O)c1c(O)c(-c2ccc(OC(=O)[C@@]34CC[C@@](C)(C(=O)O3)C4(C)C)cc2)cn(O)c1=O`, for which the growth is 16.7%.
`Cc1c(CN(C)C)cc(C(C)C)cc1C(C)C`: the growth was 118%.
The same measure, in the same setting: then `CC1(c2ccc(Br)cc2)NC(=O)NC1=O` (centres undefined), with 100%; and `Oc1ccc2ccccc2c1/C=N\Nc1ccccn1`, with -4.88% (active); and `C=C(C)[C@@H]1CC[C@]2(COC(=O)c3ccccc3C(=O)O)CC[C@]3(C)[C@H](CC[C@@H]4[C@@]5(C)CCCNC(C)(C)[C@@H]5CC[C@]43C)[C@@H]12`, with 75.7%.
For the compound `COC1=C(OC)C(=O)c2ccccc2C1=O`, the growth was 102%.
The same measure, in the same setting: as for `CCCCCC(=C/c1ccccc1)/C=N/N=C(N)N`, the figure is 45.5%; as for `O=C1C(Cl)=C(SC2=NCCN2)C(=O)c2ccccc21`, 105%.
As for `COC(=O)Nc1nc2ccc(C(=O)c3ccccc3N(C)C3COC3)cc2[nH]1`, the growth is 9.06% (active).
Regarding `C[C@@H](c1ccc2c(c1)[nH]c1ccc(Cl)cc12)c1nc2ccc(Cl)cc2[nH]1`, the growth is 85.7%.
As to `O=c1oc2ccc3ccccc3c2cc1-c1ccnc2[nH]c(=S)[nH]c(=O)c12`, the growth is 103%.
For the compound `O=S(=O)(Cc1cccc2c(CS(=O)(=O)c3ccc(Cl)cc3)cccc12)c1ccc(Cl)cc1`, the growth was 94.3%.
Regarding `COc1ccc(CN2C(=O)/C(=C\C(=O)c3ccc(OCCN4CCCC4)cc3)c3ccccc32)cc1`, the growth is 86.6%.
With `Cc1cc(CSc2ccc(Cl)cc2)ccc1N`, the growth was 62.9%.

The next assay concerns UACC-257 melanoma. Described as above. To be noted: 10 µM unless noted.
For `COc1ccc(Cn2cc3c(c2-c2ccccc2)CCc2cnoc2-3)cc1OC`, the growth was 61.9%.
The same measure, in the same setting: then `CC1(C)Oc2cc3oc(=O)ccc3cc2C[C@@H]1OCCOS(=O)(=O)c1ccc(C#N)cc1`, with 84.2%; and `c1ccc(-c2cn3ccnc3c(-c3ccc4ncn(C5CCCCC5)c4c3)n2)cc1`, with 94.8%; and `COC(=O)/C=C/c1cc(O)c2oc(-c3ccc(O)c(O)c3)c(C(=O)OC)c2c1`, with 60.4%.
Same read-out and setting: as for `CC1=C[C@@H]2c3c(c(O)c(O)c4oc5cc(O)cc(O)c5c(=O)c34)[C@@H](c3cc(O)c(O)c4oc5cc(O)cc(O)c5c(=O)c34)[C@@H]2C(C)(C)C1`, the figure is 27%; as for `COc1ccc(C(=O)CN2C(=O)NC(c3ccccc3)(c3ccccc3)C2=O)cc1`, 98.7%; as for `NNC(=S)N1N=C(c2cc3ccccc3o2)CC1c1c[nH]c2ccccc12` (centres undefined), 64.2%.
For the compound `Cc1c(C(N)=O)sc2c1c(=O)n(Cc1ccccc1)c1nnc(S(C)(=O)=O)n21`, the growth was 80.8%.
As to `CCOC(=O)C1=NN(c2ccccc2)C2=NC(=O)/C(=C\c3cn(-c4ccccc4)nc3-c3cc4ccccc4o3)C(=O)N12`, the growth was 102%.
For `CCCCN(CCCC)CC(O)CN(CC)CC` (centres undefined), the growth was 105%.
As for `CC(C)OC(=O)[C@H](C)N[P@@](=O)(OC[C@@]1(C)O[C@@H](n2cc(F)c(N)nc2=O)C[C@@H]1O[P@](=O)(N[C@@H](C)C(=O)OC(C)C)Oc1ccccc1)Oc1ccccc1`, the growth was 92.6%.
For the compound `COc1ccc(Cn2cc3c(c2)-c2oncc2CC3)cc1OC`, the growth was 59.2%.
As for `COc1ccc(Cn2cc3c(c2-c2ccc(OC)cc2)CCc2cnoc2-3)cc1`, the growth was 65.2%.
Take `COc1ccc2oc(=O)cc(CN3C(=O)S/C(=C\c4ccc(Cl)cc4)C3=O)c2c1`: the growth is 103%.
On the same count and under the same terms, then `COc1cc(-c2nc(/C=C3/C(=O)Nc4ccccc43)c3ccccn23)cc(OC)c1OC`, with 70.8%; and `CCNc1nnc(COc2ccc(CNC(=O)CCCC/C=C/C(C)C)cc2OC)o1`, with 105%.
The same measure, in the same setting: then `CC([C@H]1CC=C2C3CCC4=C[C@@H](N(C)C)CC[C@]4(C)C3CC[C@@]21C)N(C)C` (some centres undefined), with 17.9%; and `CCS(=O)(=O)OCCO[C@H]1Cc2cc3ccc(=O)oc3cc2OC1(C)C`, with 97.8%; and `CC1(C)NCCC[C@]2(C)[C@H]3CC=C4[C@@H]5C[C@](C)(COC(=O)c6ccccc6C(=O)O)CC[C@]5(C)CC[C@@]4(C)[C@]3(C)CC[C@@H]12`, with 67.8%.
As for `O=C1c2ccccc2CCc2ccccc21`, the growth was 103%.
Take `O=C(/C=C/c1c[nH]c2ccccc12)c1cc2ccccc2o1`: the growth is 98.4%.
In the case of `CCCCCCCCCCCCCCCCC(=O)O.CCCCCCCCCCCCCCCCCC(=O)O.CCCCCCCCCCCCCCCCCC(=O)O.CCCCCCCCCCCCCCCCCC(=O)O.CCCCCCCCCCCCCCCCCC(=O)O.CO[CH-]OC12COC1CC(O)C1(C)C(O)C(OC(C)O)C3=C(C)C(OC(=O)C(O)C([NH-])c4ccccc4)CC(O)(C(OC(=O)c4ccccc4)C21)C3(C)C.[Cu+].[Zn].[Zn].[Zn].[Zn].[Zn]` (centres undefined), the growth is 80.6%.
Regarding `N#Cc1ccc(NC2c3ccccc3CC2O)cc1` (centres undefined), the growth is 125%.
Still for that read-out and setting: as for `C=CCN(C)C`, the figure is 106%; as for `CC[C@@H](C)/C=C(C)/C=C/C(=O)c1c(O)c(-c2ccc(OC(=O)[C@@]34CC[C@@](C)(C(=O)O3)C4(C)C)cc2)cn(O)c1=O`, 2.75% (active).
`Cc1c(CN(C)C)cc(C(C)C)cc1C(C)C`: the growth is 108%.
As to `CC1(c2ccc(Br)cc2)NC(=O)NC1=O` (centres undefined), the growth is 98.4%.
For `Oc1ccc2ccccc2c1/C=N\Nc1ccccn1`, the growth is 12.9%.
Turning to `C=C(C)[C@@H]1CC[C@]2(COC(=O)c3ccccc3C(=O)O)CC[C@]3(C)[C@H](CC[C@@H]4[C@@]5(C)CCCNC(C)(C)[C@@H]5CC[C@]43C)[C@@H]12`, the growth is 81.7%.
For `COC1=C(OC)C(=O)c2ccccc2C1=O`, the growth was 76.7%.
Consider `O=C1C(Cl)=C(SC2=NCCN2)C(=O)c2ccccc21`, for which the growth was 36.9%.
As for `COC(=O)Nc1nc2ccc(C(=O)c3ccccc3N(C)C3COC3)cc2[nH]1`, the growth is 37.9%.
As for `C[C@@H](c1ccc2c(c1)[nH]c1ccc(Cl)cc12)c1nc2ccc(Cl)cc2[nH]1`, the growth was 98%.
As to `O=c1oc2ccc3ccccc3c2cc1-c1ccnc2[nH]c(=S)[nH]c(=O)c12`, the growth is 98.9%.
Take `O=S(=O)(Cc1cccc2c(CS(=O)(=O)c3ccc(Cl)cc3)cccc12)c1ccc(Cl)cc1`: the growth is 107%.
Still for that read-out and setting: as for `COc1ccc(CN2C(=O)/C(=C\C(=O)c3ccc(OCCN4CCCC4)cc3)c3ccccc32)cc1`, the figure is 105%.
Consider `Cc1cc(CSc2ccc(Cl)cc2)ccc1N`, for which the growth was 108%.

Values taken from PubChem BioAssay (NCI).
